Experimental data reported in PubChem BioAssay (NCI).
The panel holds about 83,000 compounds, 20% with a hit somewhere; the sample as a whole holds those more often.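 Values shown are percent growth following 48 h exposure of cells in 96-well plates to a single concentration of compound; below 10 was considered active.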 Calls of active or inactive are those of the source.

How the values were obtained:
Experiment in all cases: NCI-60 one-dose screen, 48 h (100 = growth as untreated, 0 = no growth, -100 = all killed)
Conditions in all cases: 10 µM unless noted
SK-MEL-2 melanoma = system: SK-MEL-2 melanoma
SN12C renal = system: SN12C renal
UO-31 renal = system: UO-31 renal
TK-10 renal = system: TK-10 renal
ACHN renal = system: ACHN renal
CAKI-1 renal = system: CAKI-1 renal
A498 renal = system: A498 renal
CCRF-CEM leukemia = system: CCRF-CEM leukemia
MOLT-4 leukemia = system: MOLT-4 leukemia
EKVX NSCLC = system: EKVX NSCLC

Measured: growth

CC1C=CC(OC(=O)C(C)(O)CCC(O)(C(=O)OC2CC(O)C(C(C)C)CC2(C)O)C(C)C)(C(C)C)CC1 (stereo unspecified)
active: SK-MEL-2 melanoma -81.6% [4.63 µM] | SN12C renal -62.4% [4.63 µM] | UO-31 renal -99.6% [4.63 µM] | TK-10 renal -86.1% [4.63 µM] | ACHN renal -93.8% [4.63 µM] | CAKI-1 renal -97.3% [4.63 µM] | A498 renal -92.3% [4.63 µM] | CCRF-CEM leukemia -31.8% [4.63 µM] | MOLT-4 leukemia -46.4% [4.63 µM]

O=C(NNC(=O)c1ccc(NC(=O)c2ccccn2)cc1)Nc1ccc2ccccc2c1
inactive: SK-MEL-2 melanoma 114% | SN12C renal 101% | UO-31 renal 82.5% | TK-10 renal 111% | ACHN renal 104% | CAKI-1 renal 106% | A498 renal 137% | CCRF-CEM leukemia 104% | MOLT-4 leukemia 108%

Cc1nc2ccccc2c(/C=C/c2ccccc2)c1C(=O)/C=C/c1ccccc1
active: CCRF-CEM leukemia 6.85%
inactive: SK-MEL-2 melanoma 27% | SN12C renal 23.4% | UO-31 renal 35.8% | TK-10 renal 31% | ACHN renal 17.4% | CAKI-1 renal 34.7% | A498 renal 74% | MOLT-4 leukemia 10.8%

CCNc1ccc(-c2nc3ccccc3n3cccc23)cc1
inactive: SK-MEL-2 melanoma 87.9% | SN12C renal 78% | UO-31 renal 51.6% | TK-10 renal 82.7% | ACHN renal 73.9% | CAKI-1 renal 57% | A498 renal 62.5% | CCRF-CEM leukemia 68.2% | MOLT-4 leukemia 71.2%

COc1ccc(/C=C/C(c2cc(OC)c(OC)c(OC)c2)n2ccnc2)cc1O (stereo unspecified)
inactive: SK-MEL-2 melanoma 41.7% | SN12C renal 57.2% | UO-31 renal 59.9% | TK-10 renal 84.5% | ACHN renal 46.3% | CAKI-1 renal 60.2% | A498 renal 67.5% | CCRF-CEM leukemia 37.1% | MOLT-4 leukemia 31.9%

O=C1NC(=O)/C(=C/c2c(-c3ccccc3)nc3sc(COc4ccccc4)nn23)S1
inactive: SK-MEL-2 melanoma 92.1% | SN12C renal 102% | UO-31 renal 84.7% | TK-10 renal 108% | ACHN renal 98.3% | CAKI-1 renal 98% | A498 renal 78.7% | CCRF-CEM leukemia 98.3% | MOLT-4 leukemia 96.1%

O=C(C1CCCCC1)[C@@H]1[C@]2(C(=O)NC3CCCCC32)[C@@H]2CCCN2[C@@]12C(=O)NC1CCC(Cl)CC12 (stereo partly specified)
active: SK-MEL-2 melanoma -79.2% [100 µM] | SN12C renal -80% [100 µM] | UO-31 renal -73% [100 µM] | TK-10 renal -81.1% [100 µM] | ACHN renal -97.8% [100 µM] | CAKI-1 renal -82.7% [100 µM] | A498 renal -94.8% [100 µM] | CCRF-CEM leukemia -49% [100 µM] | MOLT-4 leukemia -57.3% [100 µM]

CCN1CCN(CC(=O)Nc2nc3ccc(NCc4ccc(F)cc4)cc3s2)CC1
inactive: SK-MEL-2 melanoma 106% | SN12C renal 88.5% | UO-31 renal 75.6% | TK-10 renal 105% | ACHN renal 94.7% | CAKI-1 renal 89.9% | A498 renal 95.2% | CCRF-CEM leukemia 87% | MOLT-4 leukemia 84.8%

COc1cc(OC)c2sc(-c3ccc(-n4cncc4-c4cc(OC)c(OC)c(OC)c4)cc3)nc2c1
inactive: SK-MEL-2 melanoma 55.4% | SN12C renal 68.7% | UO-31 renal 41% | TK-10 renal 66.1% | ACHN renal 70.2% | CAKI-1 renal 24.3% | A498 renal 48.5% | CCRF-CEM leukemia 56.6% | MOLT-4 leukemia 32.1%

COC(=O)c1nc(-c2ccccc2)oc1S(=O)(=O)NCC(c1ccc(Cl)cc1)N1CCOCC1 (stereo unspecified)
inactive: SK-MEL-2 melanoma 80.9% | SN12C renal 81.2% | UO-31 renal 60% | TK-10 renal 62.3% | ACHN renal 64.7% | CAKI-1 renal 71.2% | A498 renal 90.4%
active: CCRF-CEM leukemia -21% | MOLT-4 leukemia 7.96%

CCc1ccc(CCC(=O)Nc2ncc(Cc3cc(Cl)ccc3Cl)s2)o1
active: A498 renal -0.625%
inactive: SK-MEL-2 melanoma 45.5% | SN12C renal 31.9% | UO-31 renal 33.4% | TK-10 renal 51% | ACHN renal 33.9% | CAKI-1 renal 23.9% | CCRF-CEM leukemia 10.4% | MOLT-4 leukemia 14.7%

CNCc1cccc2c1OCCOCCOCCNS(=O)(=O)c1ccc(cc1)-c1cnc(N)c(n1)C(=O)N2
inactive: SK-MEL-2 melanoma 30% | SN12C renal 19.2% | UO-31 renal 77.6% | TK-10 renal 41.7% | ACHN renal 54.7% | CAKI-1 renal 28.4% | A498 renal 51.5%
active: CCRF-CEM leukemia 7.66% | MOLT-4 leukemia 8.14%

C#CCO[C@H]1CC(CC#C)(CC#C)C(=O)[C@@H]2[C@H]1[C@H]1C[C@@H]3[C@@]4(C)CCC[C@@](C)(C(=O)OC)[C@@H]4CC[C@@]23C=C1C(C)C
inactive: SK-MEL-2 melanoma 97.9% | SN12C renal 94.1% | TK-10 renal 99.2% | ACHN renal 72.7% | CAKI-1 renal 41% | A498 renal 85.7% | MOLT-4 leukemia 76.7%
active: UO-31 renal -34.5% | CCRF-CEM leukemia -41.5%

CCN1C(=O)N(CC)C2C1NN=c1s/c(=C\c3ccc(C(F)(F)F)cc3)c(=O)n12 (stereo unspecified)
active: A498 renal 8.73% | CCRF-CEM leukemia 5.13%
inactive: SK-MEL-2 melanoma 56.1% | SN12C renal 24.2% | UO-31 renal 34.3% | TK-10 renal 59.7% | ACHN renal 27.6% | CAKI-1 renal 25.9% | MOLT-4 leukemia 10.9%

[2H]C([2H])([2H])Oc1ccc(F)cc1/C=C/C(=O)/C=C(/C=C/c1cc(F)ccc1OC([2H])([2H])[2H])OB(F)F
active: CCRF-CEM leukemia 1.24% | MOLT-4 leukemia 4.82%
inactive: SK-MEL-2 melanoma 94.2% | SN12C renal 67.4% | UO-31 renal 53.9% | TK-10 renal 96.9% | ACHN renal 54.5% | CAKI-1 renal 74.1% | A498 renal 111%

COc1ccc(-c2nn(-c3ccccc3)cc2/C=C/C(=O)NNC(=O)Nc2ccc(C)cc2)cc1
inactive: SK-MEL-2 melanoma 102% | EKVX NSCLC 97.2% | SN12C renal 97% | UO-31 renal 84.2% | TK-10 renal 99% | ACHN renal 102% | CAKI-1 renal 91.5% | A498 renal 109% | MOLT-4 leukemia 43%

CN(Cc1cnc2nc(N)nc(N)c2n1)c1ccc(C(=O)NC(CCC(=O)O)C(=O)O)cc1Br (stereo unspecified)
inactive: SK-MEL-2 melanoma 67.4% | SN12C renal 26% | UO-31 renal 38.8% | TK-10 renal 50.4% | ACHN renal 15.8% | CAKI-1 renal 19% | A498 renal 76.4% | CCRF-CEM leukemia 37.9% | MOLT-4 leukemia 30.5%

COc1cc(C2C(C(=O)OCc3ccccc3)=C(C)NC(C)=C2C(=O)OCc2ccccc2)cc(OC)c1OC
active: SK-MEL-2 melanoma -6.43% | MOLT-4 leukemia -9.95%
inactive: SN12C renal 29.1% | UO-31 renal 18.5% | TK-10 renal 34.8% | ACHN renal 16.2% | CAKI-1 renal 26.2% | A498 renal 36.8%

Cc1ccc(-c2csc(NC(=O)c3ccccc3CN3C(=O)c4ccccc4C3=O)n2)cc1
inactive: SK-MEL-2 melanoma 97.3% | SN12C renal 94.5% | UO-31 renal 85.9% | TK-10 renal 94.4% | ACHN renal 108% | CAKI-1 renal 86.6% | A498 renal 99.8% | CCRF-CEM leukemia 102% | MOLT-4 leukemia 93.4%

CCCCCN(CCCCC)CC(O)c1cc(C)c2ccc3cc(C(C)C)ccc3c2c1 (stereo unspecified)
active: SN12C renal -52.9% | ACHN renal -77.8% | CCRF-CEM leukemia -7.34% | MOLT-4 leukemia -21.5%
inactive: SK-MEL-2 melanoma 82.6% | UO-31 renal 51.8% | TK-10 renal 75.5% | CAKI-1 renal 57.7% | A498 renal 19.5%

CCOC(=O)/C=C1\S/C(=N\Nc2cc(=O)[nH]c3ccccc23)N(c2ccccc2)C1=O
inactive: SK-MEL-2 melanoma 110% | SN12C renal 98.9% | UO-31 renal 77.6% | TK-10 renal 117% | ACHN renal 102% | CAKI-1 renal 92.8% | A498 renal 125% | CCRF-CEM leukemia 101% | MOLT-4 leukemia 103%

C#CCn1cnc2cnc(Nc3cccc(NC(=O)C=C)c3)nc21
inactive: SK-MEL-2 melanoma 61.1% [6.25 µM] | SN12C renal 90.5% [6.25 µM] | UO-31 renal 37.5% [6.25 µM] | TK-10 renal 79.9% [6.25 µM] | ACHN renal 75.3% [6.25 µM] | CAKI-1 renal 83.4% [6.25 µM] | A498 renal 72% [6.25 µM]
active: CCRF-CEM leukemia 1.84% [6.25 µM] | MOLT-4 leukemia 8.28% [6.25 µM]

CC(C)(C)n1cc(-c2ccnc(NCCCNS(=O)(=O)c3cccc4ccccc34)c2)c(-c2cccc(F)c2)n1
inactive: SK-MEL-2 melanoma 107% | SN12C renal 73.3% | UO-31 renal 65.9% | TK-10 renal 97% | ACHN renal 91.5% | CAKI-1 renal 94.3% | A498 renal 29.2% | CCRF-CEM leukemia 56.9% | MOLT-4 leukemia 57.9%

CN(C)c1ccc(/C=C(\C#N)c2cc3ccccc3[nH]2)cc1
active: CCRF-CEM leukemia 9.57%
inactive: SK-MEL-2 melanoma 27.3% | SN12C renal 29% | UO-31 renal 37.8% | TK-10 renal 49.2% | ACHN renal 46.2% | CAKI-1 renal 31.5% | A498 renal 14.4% | MOLT-4 leukemia 38.4%

Cc1ccc(C(=O)c2ccc(CC(=O)N=Nc3c(O)[nH]c4ccc(Br)cc34)n2C)cc1
inactive: SK-MEL-2 melanoma 91.3% | EKVX NSCLC 74.3% | SN12C renal 85.2% | UO-31 renal 64.7% | TK-10 renal 131% | ACHN renal 88.9% | CAKI-1 renal 79.7% | A498 renal 89.3% | MOLT-4 leukemia 86%

O=C(O)COc1ccc(Cl)c(Cl)c1
inactive: SK-MEL-2 melanoma 118% | SN12C renal 114% | UO-31 renal 108% | TK-10 renal 116% | ACHN renal 107% | CAKI-1 renal 107% | A498 renal 110% | CCRF-CEM leukemia 100% | MOLT-4 leukemia 101%

Cc1ccc(C=C2C(=O)NC(=O)NC2=O)cc1
inactive: SK-MEL-2 melanoma 104% | SN12C renal 99.2% | UO-31 renal 89.9% | TK-10 renal 97.8% | ACHN renal 110% | CAKI-1 renal 100% | A498 renal 105% | CCRF-CEM leukemia 103% | MOLT-4 leukemia 95.1%

COc1cc(-c2nc3sccn3c2-c2ccnc(NCCNS(=O)(=O)c3ccc(Cl)cc3)n2)ccc1F
active: UO-31 renal 6.85% | CCRF-CEM leukemia 6.78% | MOLT-4 leukemia -3.87%
inactive: SK-MEL-2 melanoma 12.6% | SN12C renal 37.4% | TK-10 renal 55.1% | ACHN renal 20.4% | CAKI-1 renal 19.6% | A498 renal 52.8%
